Data reported in PMC7862700, “An all-to-all approach to the identification of sequence-specific readers for epigenetic DNA modifications on cytosine”.

Experiments:
Assay in all cases: DAPPL (digital affinity profiling via proximity ligation, sequencing); 10 mM Tris-HCl pH 7.5, 50 mM NaCl, 1 mM DTT, 4% glycerol, room temperature, 30 min; GST-TFs on glutathione beads, 16-mer random dsDNA library, 0.1% formaldehyde crosslink after washing; high values mean tight binding
Conditions in all cases: protein: recombinant; tags: N-terminal GST; dsDNA, one strand shown
FLI1 = target: T1, FLI1 (Homo sapiens, UniProt Q01543 1-452)
T1 sequence: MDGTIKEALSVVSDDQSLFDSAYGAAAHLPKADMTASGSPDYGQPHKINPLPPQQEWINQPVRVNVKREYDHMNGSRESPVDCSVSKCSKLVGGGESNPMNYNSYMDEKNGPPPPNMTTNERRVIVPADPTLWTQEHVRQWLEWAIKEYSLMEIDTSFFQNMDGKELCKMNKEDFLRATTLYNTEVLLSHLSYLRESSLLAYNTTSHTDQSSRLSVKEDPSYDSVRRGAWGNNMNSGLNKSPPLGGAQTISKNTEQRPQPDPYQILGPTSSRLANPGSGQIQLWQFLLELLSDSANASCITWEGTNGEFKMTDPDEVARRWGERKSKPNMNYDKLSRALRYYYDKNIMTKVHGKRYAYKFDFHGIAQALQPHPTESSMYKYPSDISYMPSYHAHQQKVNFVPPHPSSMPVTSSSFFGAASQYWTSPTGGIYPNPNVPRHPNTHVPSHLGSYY
Summary of the method: (§1)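 Human transcription factors carrying a GST fusion were produced in yeast, bound to glutathione beads, tagged with DNA barcodes and pooled together with a tag-only sample. Each pool was held with 200 nmole of a random double-stranded 16-mer DNA library in Tris/NaCl/DTT/glycerol buffer for 30 min at room temperature, then washed, crosslinked in 0.1% formaldehyde, proximity-ligated with BsaI/T4 ligase (1 h, 37 °C), PCR-amplified and sequenced on an Illumina NextSeq500. Binding signal is the read frequency of each hexamer for a given factor divided by its frequency in the tag-only sample.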

ELK1 = target: T2, ELK1 (Homo sapiens, UniProt P19419 1-428)
T2 sequence: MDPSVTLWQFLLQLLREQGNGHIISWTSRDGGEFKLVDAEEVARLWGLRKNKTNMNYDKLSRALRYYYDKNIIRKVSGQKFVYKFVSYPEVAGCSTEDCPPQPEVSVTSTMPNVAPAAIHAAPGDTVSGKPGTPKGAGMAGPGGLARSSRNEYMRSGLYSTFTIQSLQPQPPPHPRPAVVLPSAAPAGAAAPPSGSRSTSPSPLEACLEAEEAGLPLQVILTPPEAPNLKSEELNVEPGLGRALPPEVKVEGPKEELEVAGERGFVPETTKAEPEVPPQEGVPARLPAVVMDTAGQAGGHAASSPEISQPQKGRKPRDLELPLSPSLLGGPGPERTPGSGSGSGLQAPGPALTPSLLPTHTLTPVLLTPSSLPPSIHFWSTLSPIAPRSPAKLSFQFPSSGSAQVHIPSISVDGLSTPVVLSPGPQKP
Summary of the method: as §1

GABPA = target: T3, GABPA (Homo sapiens, UniProt Q06546 1-454)
T3 sequence: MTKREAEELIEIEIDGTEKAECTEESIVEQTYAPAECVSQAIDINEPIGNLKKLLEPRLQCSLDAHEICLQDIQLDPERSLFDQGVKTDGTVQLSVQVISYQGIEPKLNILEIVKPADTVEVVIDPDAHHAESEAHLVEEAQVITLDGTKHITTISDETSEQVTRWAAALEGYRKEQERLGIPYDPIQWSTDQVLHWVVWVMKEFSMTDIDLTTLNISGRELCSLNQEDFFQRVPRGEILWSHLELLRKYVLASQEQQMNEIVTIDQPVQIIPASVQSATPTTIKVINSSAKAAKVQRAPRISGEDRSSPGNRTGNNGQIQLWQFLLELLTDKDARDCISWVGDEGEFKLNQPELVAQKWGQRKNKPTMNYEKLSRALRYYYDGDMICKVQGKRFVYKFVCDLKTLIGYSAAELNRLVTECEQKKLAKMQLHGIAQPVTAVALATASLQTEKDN
Summary of the method: as §1

ERG = target: T4, ERG (Homo sapiens, UniProt P11308 1-479)
T4 sequence: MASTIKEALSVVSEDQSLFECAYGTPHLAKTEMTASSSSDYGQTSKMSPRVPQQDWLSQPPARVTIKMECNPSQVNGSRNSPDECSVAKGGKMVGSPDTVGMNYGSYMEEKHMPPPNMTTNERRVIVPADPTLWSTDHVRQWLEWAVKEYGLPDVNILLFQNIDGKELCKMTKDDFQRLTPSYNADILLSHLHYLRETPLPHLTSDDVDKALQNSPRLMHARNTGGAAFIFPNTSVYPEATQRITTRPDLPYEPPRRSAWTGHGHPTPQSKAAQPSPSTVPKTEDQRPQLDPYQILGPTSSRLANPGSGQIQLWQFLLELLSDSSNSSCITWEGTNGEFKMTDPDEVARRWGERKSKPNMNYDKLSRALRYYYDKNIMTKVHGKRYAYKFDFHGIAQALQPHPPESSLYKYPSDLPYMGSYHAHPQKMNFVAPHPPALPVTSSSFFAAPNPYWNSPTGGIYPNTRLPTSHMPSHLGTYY
Summary of the method: as §1

ELF1 = ELF1 (Homo sapiens, UniProt P32519 1-619)
Summary of the method: as §1

EHF = target: T5, EHF (Homo sapiens, UniProt Q9NZC4 1-300)
T5 sequence: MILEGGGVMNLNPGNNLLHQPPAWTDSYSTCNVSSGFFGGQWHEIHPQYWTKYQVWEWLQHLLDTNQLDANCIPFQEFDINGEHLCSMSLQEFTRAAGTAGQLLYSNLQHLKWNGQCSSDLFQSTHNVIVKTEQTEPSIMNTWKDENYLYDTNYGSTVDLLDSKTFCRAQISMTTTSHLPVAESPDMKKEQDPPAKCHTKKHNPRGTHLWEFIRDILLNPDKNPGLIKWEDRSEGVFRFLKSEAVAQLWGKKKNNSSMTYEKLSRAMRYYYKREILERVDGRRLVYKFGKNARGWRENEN
Summary of the method: as §1

SPI1 = SPI1 (Homo sapiens, UniProt P17947 1-270)
Summary of the method: as §1

SPIB = SPIB (Homo sapiens, UniProt Q01892 1-262)
Summary of the method: as §1

ELK3 = target: T6, ELK3 (Homo sapiens, UniProt P41970 1-407)
T6 sequence: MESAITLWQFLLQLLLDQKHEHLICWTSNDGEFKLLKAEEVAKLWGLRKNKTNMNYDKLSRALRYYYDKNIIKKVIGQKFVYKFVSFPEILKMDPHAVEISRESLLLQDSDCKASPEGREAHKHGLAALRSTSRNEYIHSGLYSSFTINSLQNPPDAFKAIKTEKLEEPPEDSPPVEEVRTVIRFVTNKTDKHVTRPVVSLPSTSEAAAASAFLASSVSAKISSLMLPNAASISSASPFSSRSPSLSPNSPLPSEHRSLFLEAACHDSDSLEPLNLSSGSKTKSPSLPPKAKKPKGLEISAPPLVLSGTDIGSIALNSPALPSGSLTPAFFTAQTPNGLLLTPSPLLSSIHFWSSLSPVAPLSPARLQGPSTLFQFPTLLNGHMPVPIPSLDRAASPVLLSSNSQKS
Summary of the method: as §1

Chain of ELF1 (P32519 whole entry): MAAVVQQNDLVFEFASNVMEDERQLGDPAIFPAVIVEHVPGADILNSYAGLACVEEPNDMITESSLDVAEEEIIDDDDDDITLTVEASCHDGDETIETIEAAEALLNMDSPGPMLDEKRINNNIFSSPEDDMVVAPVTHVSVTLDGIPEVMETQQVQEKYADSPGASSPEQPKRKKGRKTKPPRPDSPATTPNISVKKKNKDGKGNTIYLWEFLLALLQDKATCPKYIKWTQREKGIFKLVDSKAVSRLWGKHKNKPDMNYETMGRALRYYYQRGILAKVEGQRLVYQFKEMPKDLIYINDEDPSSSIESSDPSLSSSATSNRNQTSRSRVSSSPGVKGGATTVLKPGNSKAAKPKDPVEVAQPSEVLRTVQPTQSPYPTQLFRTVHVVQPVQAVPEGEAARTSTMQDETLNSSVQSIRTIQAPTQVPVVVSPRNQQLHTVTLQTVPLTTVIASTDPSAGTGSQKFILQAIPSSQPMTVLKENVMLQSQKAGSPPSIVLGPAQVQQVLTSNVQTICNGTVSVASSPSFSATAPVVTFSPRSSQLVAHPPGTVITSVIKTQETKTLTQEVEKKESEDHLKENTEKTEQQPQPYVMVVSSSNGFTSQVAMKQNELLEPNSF
Chain of SPIB (Q01892 whole entry): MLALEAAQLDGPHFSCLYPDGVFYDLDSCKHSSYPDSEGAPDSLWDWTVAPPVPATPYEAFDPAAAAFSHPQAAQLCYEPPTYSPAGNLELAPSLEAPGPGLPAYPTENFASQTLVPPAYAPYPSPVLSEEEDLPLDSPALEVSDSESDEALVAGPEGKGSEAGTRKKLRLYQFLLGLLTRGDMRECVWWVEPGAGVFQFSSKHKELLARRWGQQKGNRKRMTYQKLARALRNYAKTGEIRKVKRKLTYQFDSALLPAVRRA

Sequence: ATGACT
- binding signal (FLI1): 1.5 fold enrichment (6-mer frequency, TF over GST control)
- binding signal (ELK1): 1.42 fold enrichment (6-mer frequency, TF over GST control)
- binding signal (GABPA): 1.39 fold enrichment (6-mer frequency, TF over GST control)
- binding signal (ERG): 1.44 fold enrichment (6-mer frequency, TF over GST control)
- binding signal (ELF1): 1.42 fold enrichment (6-mer frequency, TF over GST control)
- binding signal (EHF): 1.35 fold enrichment (6-mer frequency, TF over GST control)
- binding signal (SPI1): 1.51 fold enrichment (6-mer frequency, TF over GST control)
- binding signal (SPIB): 1.52 fold enrichment (6-mer frequency, TF over GST control)
- binding signal (ELK3): 1.33 fold enrichment (6-mer frequency, TF over GST control)
